Here are results for six molecules from PubChem BioAssay.

Active and inactive are the calls of the source.

The test system of assay [1] is Plasmodium falciparum Sir2 (PF13_0152, Sir2A). The assay can be described thus: Plasmodium falciparum Sir2A binding compounds – biochemical, small-molecule microarray, 635 nm fluorescence, primary screen (AID 1098).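 Further: score merges spot fluorescence intensity with its signal-to-noise ratio.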 Conditions: fluorescence 635 nm, higher = more signal.
Assay [2] in a line: probe aDKK1 binding to arrayed compounds – biochemical, biotinylated probe, 635/667 nm fluorescence, primary screen (AID 1099).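 Further: score merges 667nm spot fluorescence with signal to noise across triplicate slides.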 Conditions: small-molecule microarray, higher = more signal.
Assay [3] is described as follows: probe aCHRDL2 binding to arrayed compounds – biochemical, biotinylated probe, 635/667 nm fluorescence, primary screen (AID 1100). Conditions: small-molecule microarray, higher = more signal.
Assay [4] is described as follows: change in splice reporter luminescence, either direction, cell-based, HEK293, spliceosome inhibition project, primary screen (AID 1101).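 Further: HEK293 cells carrying a splicing-competent luciferase reporter gene; test concentration not given here.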 As to conditions: HEK293 splicing luciferase reporter, 24 h, higher = more signal, called active from +8 up or from −8 down.
For assay [5], the target named is Fibroblast growth factor 10 (Homo sapiens) (UniProt O15520). The assay can be described thus: compounds binding fibroblast growth factor 10 – biochemical, small-molecule microarray, 635 nm fluorescence, primary screen (AID 1102). As to conditions: FGF10 binding, fluorescence 635 nm, higher = more signal.
The test system of assay [6] is glycogen synthase kinase-3 (GSK3A per assay name; protocol says GSK3B). The assay can be described thus: compounds binding glycogen synthase kinase-3 – biochemical, small-molecule microarray, 635 nm fluorescence, GSK3A, primary screen (AID 1103). Further: the record names both GSK3A and GSK3B. As to conditions: fluorescence 635 nm, higher = more signal.
Assay [7] concerns the target Epidermal growth factor receptor (Homo sapiens) (UniProt P00533). The assay can be described thus: compounds binding epidermal growth factor receptor – biochemical, small-molecule microarray, 635 nm fluorescence, primary screen (AID 1104).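 Further: score merges 667 nm emission intensity with spot signal to noise over triplicate slides.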 As to conditions: EGFR binding, higher = more signal.
Assay [8] deals with Follistatin-related protein 3 (Homo sapiens) (UniProt O95633). The assay can be described thus: compounds binding follistatin-related protein 3 – biochemical, small-molecule microarray, 635 nm fluorescence, primary screen (AID 1105).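 Further: score merges emission near 667 nm and signal to noise per printed spot across three slides.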 Conditions: FSTL3 binding, higher = more signal.
Assay [9] deals with Dickkopf-related protein 1 (Homo sapiens) (UniProt O94907). The assay can be described thus: small molecules binding DKK1 protein – biochemical, small-molecule microarray, 635 nm fluorescence scan, primary screen (AID 1106).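 Further: score merges emission near 667 nm with signal to noise over three replicate slides.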 Conditions: higher = more signal.
Assay [10] has as its system Inhibin beta A chain (activin A). The assay can be described thus: small molecules binding activin A – biochemical, small-molecule microarray, 635 nm fluorescence scan, primary screen (AID 1107).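 Further: mouse activin A protein probed at 4.33 µg/mL on printed slides; score merges bound-protein fluorescence near 667 nm with spot signal-to-noise.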 As to conditions: INHBA, higher = more signal.
Assay [11] has as its system Human papillomavirus type 1a protein E7 (residues 44-93). The assay can be described thus: small molecules binding HPV E7 44-93 – biochemical, small-molecule microarray, residues 44-93, 635 nm fluorescence, primary screen (AID 1108).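 Further: E7 fragment applied at 1 µg/mL in TBST for 1 h at 4 C; score combines spot fluorescence with its signal to noise ratio.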 As to conditions: fluorescence 635 nm, higher = more signal.
Assay [12] in a line: hepatitis C replication reporter changes, two-sided – Huh7 cells, luciferase reporter, HCV replication inhibitor project, primary screen (AID 1109).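 Further: huh7 hepatoma cells harbouring a luciferase neomycin HCV replicon reporter; luciferase luminescence as measure of HCV replicon replication; test concentration not given here.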 Conditions: Huh7 HCV replicon luciferase reporter, 48 h; higher = more signal.
Assay [13] deals with Left-right determination factor 2 (Homo sapiens) (UniProt O00292). The assay can be described thus: small molecules binding LEFTY2 protein – biochemical, small-molecule microarray, 635 nm fluorescence scan, primary screen (AID 1110). Conditions: higher = more signal.
The target in assay [14] is Calmodulin-1 (Homo sapiens) (UniProt P0DP23). The assay can be described thus: small molecules binding calmodulin-1 with EGTA – biochemical, small-molecule microarray, Cy5-labelled CALM1, profiling panel (AID 1111).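 Further: labelled calmodulin applied in Tris saline Tween buffer holding calcium plus EGTA and DTT.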 Conditions: Cy5-CALM1 binding fluorescence, higher = more signal.
The target is the same in assay [15]. The assay can be described thus: small molecules binding Ca-loaded calmodulin-1 – biochemical, small-molecule microarray, Cy5-labelled CALM1, plus calcium, artefact control for SMM control-protein annotation, profiling panel (AID 1112).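 Further: score merges spot fluorescence with signal to noise from triplicate slides.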 Conditions: Cy5-CALM1 binding fluorescence, higher = more signal.
Assay [16] is described as follows: probe aWnt5a binding to arrayed compounds – biochemical, biotinylated probe, 635/667 nm fluorescence, primary screen (AID 1113).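 Further: score merges 667 nm fluorescence intensity with signal-to-noise per printed feature.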 As to conditions: small-molecule microarray, higher = more signal.
A short description of assay [17]: probe aShh binding to arrayed compounds – biochemical, biotinylated probe, 635/667 nm fluorescence, primary screen (AID 1114).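 Further: probe is biotin-labelled aShh protein from a stem cell growth factor screen; measures binding of labelled protein to compounds printed on the slide; score merges feature fluorescence at 667 nm with signal-to-noise.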 As to conditions: small-molecule microarray, higher = more signal.
Assay [18] is described as follows: probe aNog binding to arrayed compounds – biochemical, biotinylated probe, 635/667 nm fluorescence, primary screen (AID 1115).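 Further: probe is biotinylated aNog protein used at 0.15 µg/mL for 1 h at 4 C; z-score combines 667 nm fluorescence of each spot with its signal to noise.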 As to conditions: small-molecule microarray, higher = more signal.
In assay [19] the target is Torsin-1A-interacting protein 1 (Homo sapiens) (UniProt Q5JTV8). The assay can be described thus: compound microarray binding of lysate hLAP1 – cell lysate, small-molecule microarray, COS7 lysate, 635/667 nm fluorescence, primary screen (AID 1116). Conditions: 635 nm fluorescence, higher = more signal.
Assay [20] addresses Alpha-bungarotoxin (Bungarus multicinctus) (UniProt P60615). The assay can be described thus: compounds binding labelled alpha-BTX control protein – biochemical, small-molecule microarray, Alexa647 label, 635/667 nm fluorescence, artefact control for SMM control protein annotation, profiling panel (AID 1117). As to conditions: alpha-BTX-A647 binding fluorescence, higher = more signal.

Chain of Fibroblast growth factor 10 (Homo sapiens) (O15520 whole entry, looked up): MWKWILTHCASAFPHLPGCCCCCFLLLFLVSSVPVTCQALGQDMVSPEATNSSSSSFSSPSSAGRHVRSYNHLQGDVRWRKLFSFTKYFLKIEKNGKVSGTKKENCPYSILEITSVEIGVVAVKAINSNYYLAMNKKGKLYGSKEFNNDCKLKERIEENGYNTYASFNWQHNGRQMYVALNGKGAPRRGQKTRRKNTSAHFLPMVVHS
Chain of Left-right determination factor 2 (Homo sapiens) (O00292 whole entry, looked up): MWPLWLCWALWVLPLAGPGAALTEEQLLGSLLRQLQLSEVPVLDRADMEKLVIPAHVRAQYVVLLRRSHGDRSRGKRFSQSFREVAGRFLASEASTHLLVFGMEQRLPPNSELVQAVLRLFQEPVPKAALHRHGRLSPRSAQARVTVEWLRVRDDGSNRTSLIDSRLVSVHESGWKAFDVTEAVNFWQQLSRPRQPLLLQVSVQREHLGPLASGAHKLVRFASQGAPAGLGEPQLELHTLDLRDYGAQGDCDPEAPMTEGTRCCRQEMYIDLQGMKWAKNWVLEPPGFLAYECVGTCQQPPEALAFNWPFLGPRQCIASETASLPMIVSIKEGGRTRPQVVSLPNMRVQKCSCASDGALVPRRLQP
Chain of Epidermal growth factor receptor (Homo sapiens) (P00533 whole entry, looked up): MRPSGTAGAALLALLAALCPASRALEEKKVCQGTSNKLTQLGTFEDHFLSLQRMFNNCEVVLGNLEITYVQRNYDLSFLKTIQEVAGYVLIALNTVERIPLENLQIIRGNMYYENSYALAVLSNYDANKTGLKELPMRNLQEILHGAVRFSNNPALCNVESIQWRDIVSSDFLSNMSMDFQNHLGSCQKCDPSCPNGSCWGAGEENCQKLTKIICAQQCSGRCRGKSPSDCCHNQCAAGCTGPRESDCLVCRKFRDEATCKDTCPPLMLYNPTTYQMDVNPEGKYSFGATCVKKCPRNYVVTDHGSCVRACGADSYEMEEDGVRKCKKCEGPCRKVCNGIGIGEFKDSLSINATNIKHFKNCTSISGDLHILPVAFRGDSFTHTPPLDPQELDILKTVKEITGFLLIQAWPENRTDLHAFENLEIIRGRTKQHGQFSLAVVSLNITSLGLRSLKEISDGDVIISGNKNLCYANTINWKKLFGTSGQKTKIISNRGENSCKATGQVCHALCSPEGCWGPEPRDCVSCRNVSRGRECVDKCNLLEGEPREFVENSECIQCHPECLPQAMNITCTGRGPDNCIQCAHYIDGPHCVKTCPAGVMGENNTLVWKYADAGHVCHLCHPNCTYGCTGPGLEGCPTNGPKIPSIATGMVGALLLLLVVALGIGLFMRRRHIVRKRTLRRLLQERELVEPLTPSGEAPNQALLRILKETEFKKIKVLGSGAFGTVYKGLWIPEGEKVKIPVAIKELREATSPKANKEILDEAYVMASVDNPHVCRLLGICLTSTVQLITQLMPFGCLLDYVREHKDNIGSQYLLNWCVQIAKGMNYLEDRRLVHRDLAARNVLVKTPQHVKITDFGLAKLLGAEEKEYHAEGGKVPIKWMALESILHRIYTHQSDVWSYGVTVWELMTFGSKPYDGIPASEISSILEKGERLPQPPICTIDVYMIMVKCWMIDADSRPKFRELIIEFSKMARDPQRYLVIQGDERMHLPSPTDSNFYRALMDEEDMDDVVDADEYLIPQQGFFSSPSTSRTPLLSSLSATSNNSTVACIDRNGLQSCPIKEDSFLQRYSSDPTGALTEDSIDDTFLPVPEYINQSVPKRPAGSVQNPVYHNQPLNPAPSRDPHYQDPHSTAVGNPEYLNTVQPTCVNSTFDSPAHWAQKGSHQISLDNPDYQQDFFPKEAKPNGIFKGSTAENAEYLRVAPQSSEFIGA
Chain of Dickkopf-related protein 1 (Homo sapiens) (O94907 whole entry, looked up): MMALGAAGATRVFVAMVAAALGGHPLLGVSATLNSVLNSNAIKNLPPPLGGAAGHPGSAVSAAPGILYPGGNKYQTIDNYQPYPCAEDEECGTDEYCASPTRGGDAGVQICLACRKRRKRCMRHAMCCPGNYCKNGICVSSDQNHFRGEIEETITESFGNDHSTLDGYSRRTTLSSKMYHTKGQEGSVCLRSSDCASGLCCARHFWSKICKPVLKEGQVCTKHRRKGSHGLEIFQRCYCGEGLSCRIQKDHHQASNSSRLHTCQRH
Chain of Torsin-1A-interacting protein 1 (Homo sapiens) (Q5JTV8 whole entry, looked up): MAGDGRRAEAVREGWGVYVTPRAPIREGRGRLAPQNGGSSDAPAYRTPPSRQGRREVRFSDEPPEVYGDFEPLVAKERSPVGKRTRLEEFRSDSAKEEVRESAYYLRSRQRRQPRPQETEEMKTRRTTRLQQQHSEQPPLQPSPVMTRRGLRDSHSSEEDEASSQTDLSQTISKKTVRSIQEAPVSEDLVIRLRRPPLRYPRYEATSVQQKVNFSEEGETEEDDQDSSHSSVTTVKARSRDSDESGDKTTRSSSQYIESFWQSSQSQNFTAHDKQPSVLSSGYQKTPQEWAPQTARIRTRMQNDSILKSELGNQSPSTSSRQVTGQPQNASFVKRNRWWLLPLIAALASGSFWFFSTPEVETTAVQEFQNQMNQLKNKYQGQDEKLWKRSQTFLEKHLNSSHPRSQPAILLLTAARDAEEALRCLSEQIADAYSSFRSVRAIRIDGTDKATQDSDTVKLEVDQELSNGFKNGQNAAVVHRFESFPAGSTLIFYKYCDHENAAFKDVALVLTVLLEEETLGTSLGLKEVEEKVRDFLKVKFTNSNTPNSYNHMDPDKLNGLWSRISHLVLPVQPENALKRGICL
Chain of Follistatin-related protein 3 (Homo sapiens) (O95633 whole entry, looked up): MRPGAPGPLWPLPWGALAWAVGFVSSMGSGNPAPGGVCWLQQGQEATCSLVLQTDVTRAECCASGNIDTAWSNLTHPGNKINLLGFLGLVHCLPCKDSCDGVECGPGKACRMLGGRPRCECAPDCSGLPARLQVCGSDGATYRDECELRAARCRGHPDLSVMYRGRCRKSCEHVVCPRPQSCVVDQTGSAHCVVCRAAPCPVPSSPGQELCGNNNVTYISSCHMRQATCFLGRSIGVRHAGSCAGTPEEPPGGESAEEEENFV
Chain of Alpha-bungarotoxin (Bungarus multicinctus) (P60615 whole entry, looked up): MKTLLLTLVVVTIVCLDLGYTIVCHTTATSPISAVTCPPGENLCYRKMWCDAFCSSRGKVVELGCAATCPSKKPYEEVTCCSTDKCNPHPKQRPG

`C[C@]1(C(=O)NCc2ccccc2)c2ccccc2C(=O)N(Cc2cc(C(F)(F)F)cc(C(F)(F)F)c2)[C@H]1c1ccc(CO)cc1`: the composite z-score stood at 0.643 in assay [1]; 0.698 in assay [2]; 0.778 in assay [3]; 0.894 in [5]; 1.18 in [6]; 0.123 in assay [7]. Besides, the composite z-score amounted to 0.439 in assay [8]; 0.419 in [9]; 0.856 in assay [10]; 1.1 in assay [11]; 0.159 in assay [13]; 0.956 in [14]. Also, the composite z-score in assay [15] was 0.844; in assay [16], -0.0519; in assay [17], 1.39; in assay [18], -0.0047; in [19], 0.541; in [20], 0.615. Moreover, the z-score was -1.73 (inactive) in assay [4] and -2.06 in [12].
`CCc1cccc(NC(=O)O[C@H]2[C@H](OC(=O)Nc3ccccc3)[C@@H](OC(=O)Nc3ccccc3)[C@@H](OC)O[C@@H]2CO)c1`: the composite z-score is 1.35 in [1]; 0.169 in [2]; 0.37 in assay [3]; 1.54 in assay [5]; 1.07 in assay [6]; 0.0832 in assay [7]. The composite z-score came to 1.41 in assay [8]; 0.319 in [9]; 0.451 in [10]; 1.51 in assay [11]; 0.273 in [13]; 1.19 in assay [14]. For the same molecule, the composite z-score in assay [15] is -0.291; in [16], 0.0267; in [17], 0.19; in assay [18] it was 1.34; in [19], 2.41; in assay [20], 1.2. Moreover, the figures for the z-score in assay [4] and in assay [12] were -0.0187 (inactive) and -3.51, respectively.
As for `C=C(CCCC)/C(=C/C[C@@H](OC(=O)c1ccncc1)c1cccc(OCCO)c1)c1cc(C(=O)OC)ccc1OC`, the composite z-score in assay [1] was 0.953; in assay [2] it was -0.0661; in assay [3] it was 0.273; in [5] it was 0.74; in assay [6], 0.764; in assay [7], 0.53. For the same molecule, the composite z-score in assay [8] was 0.933; in [9] it was 0.438; in assay [10], 0.482; in assay [11] it was -0.414; in assay [13], 0.725; in assay [14], 0.652. For the same molecule, the composite z-score was -0.732 in assay [15]; -0.143 in [16]; -0.138 in assay [17]; -0.452 in assay [18]; 0.344 in assay [19]; 1.21 in [20]. For the same molecule, the z-score was 0.151 (inactive) in assay [4] and -2.29 in assay [12].
For the molecule `CCOC(=O)C[C@H]1[C@H](OC(=O)Cc2ccc3c(c2)OCO3)[C@@H](NC(=O)c2ccc3ccccc3c2)c2cc(OCCCO)ccc2N1C(=O)Cc1ccc(OC)cc1`, the composite z-score turned out to be 0.354 in [1]; 0.19 in assay [2]; 0.0248 in assay [3]; 0.491 in [5]; 0.397 in assay [6]; 0.373 in assay [7]. The composite z-score came out at 0.439 in assay [8]; 0.435 in [9]; 0.147 in [10]; 1.01 in [11]; 0.296 in assay [13]; 1.19 in [14]. For the same molecule, the composite z-score is 0.139 in assay [15]; -0.159 in [16]; -0.367 in assay [17]; -0.568 in [18]; 0.941 in [19]; 0.454 in [20]. For the same molecule, the results for the z-score in assay [4] and in [12] were -1.83 (inactive) and -1.74, respectively.
With `NC(=O)NCC#Cc1ccc2c(c1)[C@]1(C(=O)N2)[C@H](C(N)=O)[C@H]2C(=O)O[C@H](c3ccccc3)[C@H](c3ccccc3)N2[C@@H]1c1ccccc1OCCO`, the composite z-score in assay [1] came to 0.628; in assay [2] it was 0.371; in assay [3], 0.482; in [5], 1.06; in [6], 0.343; in assay [7] it was 0.269. The composite z-score is 1.02 in [8]; 0.576 in assay [9]; 1.02 in assay [10]; 1.04 in assay [11]; 0.375 in assay [13]; 0.425 in assay [14]. Besides, the composite z-score in [15] is 0.356; in assay [16], -0.124; in assay [17] it was -0.0793; in assay [18], 0.657; in [19] it was 0.808; in assay [20], 0.45. Moreover, the z-score in assay [4] is -0.328 (inactive); in assay [12], -0.771.
Take `C=CCN1C(=O)[C@@]2(O[C@@H](CCn3cc([C@H](O)c4ccccc4)nn3)[C@H]([Si](C)(C)c3ccc(OC)cc3)[C@H]2C)c2cc(N3CCOC3=O)ccc21`: the composite z-score in assay [1] is -0.412; in assay [2], 0.16; in assay [3] it was 0.338; in assay [5] it was 0.0752; in assay [6], 0.472; in assay [7], 0.135. Also, the composite z-score in assay [8] is -0.0856; in [9], 0.216; in [10], 0.392; in assay [11] it was -0.0922; in [13], -0.125; in assay [14], 0.0419. The composite z-score in assay [15] was 0.462; in assay [16], -0.0754; in assay [17], -0.2; in assay [18] it was -0.0428; in assay [19], 0.559; in assay [20], -0.577. Further, the z-score was -2.62 (inactive) in assay [4] and -3.71 in assay [12].
